Experimental data reported in ChEMBL document CHEMBL3988442, “University of Dundee, Small-Polar-MMV Screening Library” (2021).
For some assays here: Measured potencies and affinities stand elsewhere.

Legend:
Design in all cases: scale not given: direction of the effect not stated beside the values
[1] = target: Protein translocase subunit SecA (Escherichia coli (strain K12)) (UniProt P10408); assay: Assay to Identify E. coli SecA ATPase Inhibitors; type: functional; details: 30 µM
[2] = target: T1, Ubiquitin-activating enzyme e1, putative (Leishmania donovani (strain BPK282A1)) (UniProt E9BSI1); assay: Leishmania donovani Ubiquitin Activating Enzyme (LdE1); type: functional; details: 30 µM
T1 sequence (whole entry): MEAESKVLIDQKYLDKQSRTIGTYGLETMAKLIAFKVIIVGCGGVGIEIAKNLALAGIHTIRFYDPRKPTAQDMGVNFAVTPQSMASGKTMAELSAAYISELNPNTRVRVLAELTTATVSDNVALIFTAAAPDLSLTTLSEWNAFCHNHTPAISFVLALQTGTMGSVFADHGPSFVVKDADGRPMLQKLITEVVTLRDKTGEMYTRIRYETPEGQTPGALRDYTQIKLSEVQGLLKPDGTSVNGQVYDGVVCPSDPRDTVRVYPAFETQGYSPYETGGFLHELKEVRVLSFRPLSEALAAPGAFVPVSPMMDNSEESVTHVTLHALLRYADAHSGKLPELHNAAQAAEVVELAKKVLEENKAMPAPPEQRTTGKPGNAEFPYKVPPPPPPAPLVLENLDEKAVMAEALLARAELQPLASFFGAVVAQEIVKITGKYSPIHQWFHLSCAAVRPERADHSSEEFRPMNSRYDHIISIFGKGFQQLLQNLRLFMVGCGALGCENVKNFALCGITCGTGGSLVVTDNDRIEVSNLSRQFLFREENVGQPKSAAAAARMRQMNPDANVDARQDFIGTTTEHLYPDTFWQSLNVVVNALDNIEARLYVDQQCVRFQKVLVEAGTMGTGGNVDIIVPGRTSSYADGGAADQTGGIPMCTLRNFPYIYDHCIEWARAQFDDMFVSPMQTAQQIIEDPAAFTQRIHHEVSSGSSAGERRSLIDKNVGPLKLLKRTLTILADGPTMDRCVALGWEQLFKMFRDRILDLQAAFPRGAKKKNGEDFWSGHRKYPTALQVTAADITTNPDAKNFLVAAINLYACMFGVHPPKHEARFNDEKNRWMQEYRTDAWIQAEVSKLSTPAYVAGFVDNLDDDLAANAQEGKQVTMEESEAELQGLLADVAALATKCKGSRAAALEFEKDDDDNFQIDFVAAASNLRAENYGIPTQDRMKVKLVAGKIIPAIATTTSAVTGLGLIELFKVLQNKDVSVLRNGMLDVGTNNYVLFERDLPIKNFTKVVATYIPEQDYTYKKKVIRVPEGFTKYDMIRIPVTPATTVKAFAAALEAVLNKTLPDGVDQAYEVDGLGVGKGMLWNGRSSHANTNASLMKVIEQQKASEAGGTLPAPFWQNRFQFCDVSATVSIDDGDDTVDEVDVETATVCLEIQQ

[3] = target: AMP-activated protein kinase, AMPK (Homo sapiens) (UniProt P54646+O43741+P54619+Q9UGJ0+Q9Y478+Q13131+Q9UGI9); assay: AMP-dependent Kinase enzyme assay. An in vitro enzyme assay that detects ADP turnover that is directly proportional to AMPK activity. This uses naive AMPK that is activated during the assay with MK-8722; type: functional; details: 30 µM
[4] = target: Sialic acid-binding Ig-like lectin 9 (Homo sapiens) (UniProt Q9Y336); assay: Hs-Siglec9 ALPHAscreen SOP 20170721; details: 10 µM
Chain of Sialic acid-binding Ig-like lectin 9 (Homo sapiens) (Q9Y336 whole entry): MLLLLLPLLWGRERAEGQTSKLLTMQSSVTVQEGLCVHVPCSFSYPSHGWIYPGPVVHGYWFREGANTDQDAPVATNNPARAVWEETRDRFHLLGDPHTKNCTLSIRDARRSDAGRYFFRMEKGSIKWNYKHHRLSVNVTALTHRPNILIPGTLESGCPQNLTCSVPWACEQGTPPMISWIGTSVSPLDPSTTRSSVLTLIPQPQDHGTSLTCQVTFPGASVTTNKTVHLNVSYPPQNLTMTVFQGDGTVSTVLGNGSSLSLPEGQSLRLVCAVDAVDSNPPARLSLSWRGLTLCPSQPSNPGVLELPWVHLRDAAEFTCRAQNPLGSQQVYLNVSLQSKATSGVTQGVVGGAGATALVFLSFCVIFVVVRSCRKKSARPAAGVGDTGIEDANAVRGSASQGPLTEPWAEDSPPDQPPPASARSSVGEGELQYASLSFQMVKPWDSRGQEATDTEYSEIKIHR

[5] = tested on: Trypanosoma cruzi; assay: Trypanosoma cruzi phosphomannomutase and mannose-1-phosphate guanylyltransferase assay; type: functional; details: 10 µM
[6] = target: T2, Arginase-2, mitochondrial (Homo sapiens) (UniProt P78540); assay: in vitro enzyme assay to detect the production of urea directly proportional to the activity of Arginase II; type: functional; details: 33.3 µM; also: in the data most compounds retested in dose-response had high values
T2 sequence (whole entry): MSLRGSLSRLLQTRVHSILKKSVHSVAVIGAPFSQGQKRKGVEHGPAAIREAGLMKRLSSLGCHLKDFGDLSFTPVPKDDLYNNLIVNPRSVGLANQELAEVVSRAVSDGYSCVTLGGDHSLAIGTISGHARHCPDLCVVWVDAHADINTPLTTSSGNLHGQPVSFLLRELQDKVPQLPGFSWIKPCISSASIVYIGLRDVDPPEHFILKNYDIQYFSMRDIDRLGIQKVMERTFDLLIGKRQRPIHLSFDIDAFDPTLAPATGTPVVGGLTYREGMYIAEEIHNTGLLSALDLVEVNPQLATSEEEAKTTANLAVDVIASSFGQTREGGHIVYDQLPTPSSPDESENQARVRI

[7] = target: T3, Proteasome subunit beta (Trypanosoma cruzi) (UniProt O96673); assay: Trypanosoma cruzi proteasome chymotrypsin-like activity (TcProtChymo) assay.; also: in the data most compounds retested in dose-response had high values; type: functional; details: 9.37 µM
T3 sequence (whole entry): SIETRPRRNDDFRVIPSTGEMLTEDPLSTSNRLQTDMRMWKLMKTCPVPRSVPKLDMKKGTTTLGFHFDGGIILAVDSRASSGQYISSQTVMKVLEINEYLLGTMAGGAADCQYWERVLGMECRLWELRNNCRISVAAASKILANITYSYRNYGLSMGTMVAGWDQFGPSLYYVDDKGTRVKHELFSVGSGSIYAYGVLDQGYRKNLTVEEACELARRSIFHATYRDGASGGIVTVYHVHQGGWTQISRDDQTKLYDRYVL

[8] = organism: Homo sapiens; assay: To identify inhibition of the IFN signalling (Jak-Stat) pathway via expression of an eGFP reporter gene under the control of an IFN-stimulated response element (ISRE) containing MxA promoter.; type: functional; details: 30 µM
[9] = target: T4, Tyrosyl-tRNA synthetase, putative (Trypanosoma cruzi (strain CL Brener)) (UniProt Q4DSP6); assay: Trypanosoma cruzi tyrosyl tRNA synthetase (TcYRS) _High Tyrosine SOP; type: functional; details: 30 µM; also: in the data most compounds retested in dose-response had high values
T4 sequence (whole entry): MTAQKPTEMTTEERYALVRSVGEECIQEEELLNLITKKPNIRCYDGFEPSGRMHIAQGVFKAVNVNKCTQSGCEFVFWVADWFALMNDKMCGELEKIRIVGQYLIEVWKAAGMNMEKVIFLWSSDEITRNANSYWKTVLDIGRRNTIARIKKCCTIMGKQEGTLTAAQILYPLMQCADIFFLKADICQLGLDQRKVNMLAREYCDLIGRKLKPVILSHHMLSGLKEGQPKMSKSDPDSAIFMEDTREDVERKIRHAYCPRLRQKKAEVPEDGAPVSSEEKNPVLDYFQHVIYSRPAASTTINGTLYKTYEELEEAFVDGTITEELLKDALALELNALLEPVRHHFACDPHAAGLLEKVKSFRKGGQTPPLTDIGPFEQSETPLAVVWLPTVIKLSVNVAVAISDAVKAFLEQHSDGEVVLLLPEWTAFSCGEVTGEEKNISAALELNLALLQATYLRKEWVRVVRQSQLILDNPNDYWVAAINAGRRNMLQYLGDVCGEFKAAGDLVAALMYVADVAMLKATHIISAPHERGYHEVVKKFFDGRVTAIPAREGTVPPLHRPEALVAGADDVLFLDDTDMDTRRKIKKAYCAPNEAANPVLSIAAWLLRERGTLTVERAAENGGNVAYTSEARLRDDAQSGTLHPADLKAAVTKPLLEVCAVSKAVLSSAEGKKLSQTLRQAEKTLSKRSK

[10] = target: T4, Tyrosyl-tRNA synthetase, putative (Trypanosoma cruzi (strain CL Brener)); assay: Trypanosoma cruzi tyrosyl tRNA synthetase (TcYRS) SOP; type: functional; details: 30 µM
[11] = target: Chromo domain-containing protein 1 (Saccharomyces cerevisiae (strain ATCC 204508 / S288c) (Baker's yeast)) (UniProt P32657); assay: ScCHD-1 Enzyme Inhibition Assay; type: functional; details: 30 µM; also: in the data most compounds retested in dose-response had high values
Chain of Chromo domain-containing protein 1 (Saccharomyces cerevisiae (strain ATCC 204508 / S288c) (Baker's yeast)) (P32657 whole entry, the tested form may be a part): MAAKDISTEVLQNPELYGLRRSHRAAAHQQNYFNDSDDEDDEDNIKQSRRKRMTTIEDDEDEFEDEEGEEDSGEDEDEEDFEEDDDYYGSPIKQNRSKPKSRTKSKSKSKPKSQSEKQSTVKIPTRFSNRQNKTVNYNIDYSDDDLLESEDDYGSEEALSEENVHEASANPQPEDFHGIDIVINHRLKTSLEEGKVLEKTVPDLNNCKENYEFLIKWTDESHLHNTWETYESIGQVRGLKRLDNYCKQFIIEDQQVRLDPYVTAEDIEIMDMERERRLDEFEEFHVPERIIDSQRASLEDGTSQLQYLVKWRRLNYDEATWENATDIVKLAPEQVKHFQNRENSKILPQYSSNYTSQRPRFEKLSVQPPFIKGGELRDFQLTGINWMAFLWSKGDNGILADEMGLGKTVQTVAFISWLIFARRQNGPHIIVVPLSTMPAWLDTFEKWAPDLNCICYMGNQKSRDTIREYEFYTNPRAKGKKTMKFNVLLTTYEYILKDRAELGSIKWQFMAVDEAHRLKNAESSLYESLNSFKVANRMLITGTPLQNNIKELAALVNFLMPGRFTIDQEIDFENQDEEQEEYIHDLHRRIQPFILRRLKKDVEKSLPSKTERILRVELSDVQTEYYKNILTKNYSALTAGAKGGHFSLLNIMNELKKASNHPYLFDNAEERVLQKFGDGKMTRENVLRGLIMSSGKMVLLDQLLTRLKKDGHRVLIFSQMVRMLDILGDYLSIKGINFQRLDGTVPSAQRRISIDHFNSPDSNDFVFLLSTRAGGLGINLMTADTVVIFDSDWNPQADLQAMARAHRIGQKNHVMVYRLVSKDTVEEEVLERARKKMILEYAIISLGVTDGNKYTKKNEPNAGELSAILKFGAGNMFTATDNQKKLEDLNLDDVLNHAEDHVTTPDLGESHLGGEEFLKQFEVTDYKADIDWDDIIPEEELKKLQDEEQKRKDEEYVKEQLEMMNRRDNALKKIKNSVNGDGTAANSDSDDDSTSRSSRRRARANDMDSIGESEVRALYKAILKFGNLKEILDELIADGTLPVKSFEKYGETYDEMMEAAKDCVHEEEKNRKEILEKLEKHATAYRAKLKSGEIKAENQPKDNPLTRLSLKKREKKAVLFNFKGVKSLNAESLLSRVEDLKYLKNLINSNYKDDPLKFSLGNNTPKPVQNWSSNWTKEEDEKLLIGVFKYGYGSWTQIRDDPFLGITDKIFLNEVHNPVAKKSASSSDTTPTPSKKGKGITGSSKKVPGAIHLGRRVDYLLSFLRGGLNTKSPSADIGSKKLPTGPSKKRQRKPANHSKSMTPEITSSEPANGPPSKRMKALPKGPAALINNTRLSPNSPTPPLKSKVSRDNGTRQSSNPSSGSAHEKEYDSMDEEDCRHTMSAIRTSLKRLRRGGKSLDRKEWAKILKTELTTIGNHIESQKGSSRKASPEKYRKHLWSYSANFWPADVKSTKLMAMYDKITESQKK

Chain of Protein translocase subunit SecA (Escherichia coli (strain K12)) (P10408 whole entry): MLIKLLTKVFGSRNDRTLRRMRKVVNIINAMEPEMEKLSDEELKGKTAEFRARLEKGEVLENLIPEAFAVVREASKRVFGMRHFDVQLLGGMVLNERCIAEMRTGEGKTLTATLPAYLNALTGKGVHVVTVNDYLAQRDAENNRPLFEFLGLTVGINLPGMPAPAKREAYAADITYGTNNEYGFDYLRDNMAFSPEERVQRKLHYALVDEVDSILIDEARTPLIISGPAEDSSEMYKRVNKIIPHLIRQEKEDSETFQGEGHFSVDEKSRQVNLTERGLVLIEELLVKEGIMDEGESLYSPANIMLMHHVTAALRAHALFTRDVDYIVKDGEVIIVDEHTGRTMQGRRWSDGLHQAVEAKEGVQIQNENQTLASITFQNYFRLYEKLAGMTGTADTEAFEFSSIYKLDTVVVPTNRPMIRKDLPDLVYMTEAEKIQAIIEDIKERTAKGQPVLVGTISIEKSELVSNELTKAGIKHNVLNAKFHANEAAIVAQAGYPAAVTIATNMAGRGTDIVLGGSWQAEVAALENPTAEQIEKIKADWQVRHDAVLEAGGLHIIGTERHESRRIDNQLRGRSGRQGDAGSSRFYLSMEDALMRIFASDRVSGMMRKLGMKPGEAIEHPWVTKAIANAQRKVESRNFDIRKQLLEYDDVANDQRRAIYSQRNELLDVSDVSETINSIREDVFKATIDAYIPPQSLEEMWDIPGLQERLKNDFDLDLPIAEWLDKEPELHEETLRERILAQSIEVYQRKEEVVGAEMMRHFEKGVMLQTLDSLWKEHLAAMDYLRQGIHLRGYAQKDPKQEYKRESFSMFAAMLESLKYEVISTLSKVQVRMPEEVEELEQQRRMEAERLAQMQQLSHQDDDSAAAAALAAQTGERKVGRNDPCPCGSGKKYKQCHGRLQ

Structure (SMILES) | Percent Effect [1] | Percent Effect [2] | Percent Effect [3] | Percent Effect [4] | Percent Effect [5] | Percent Effect [6] | Percent Effect [7] | Percent Effect [8] | Percent Effect [9] | Percent Effect [10] | Percent Effect [11]
Cc1cc(C)c2nc(CN3CCOC(CCO)C3)cc(O)c2c1 (configuration not stated) | -2.9% | 2.7% | -1.47% | 5.2% | 0.965% | -2.38% | 10.3% | -6.99% | 4.76% | 14.6% | -1.34%
CCOC(=O)CCC(=O)N1CCC(Oc2ccc(C(F)(F)F)cn2)CC1 | -1.66% | 7.79% | 4.3% | 13.1% | -6.41% | -1.94% | 14.1% | 20.3% | 3.17% | 11.5% | -5.92%
COc1ccc(CNC2CCN(CCc3ccncc3)CC2)cc1O | -6.94% | 16.2% | -9.03% | 9.91% | 5.27% | 26.7% | 10.6% | -0.697% | -6.93% | 8.54% | -9.05%
OC(CN1CCN(c2ncccn2)CC1)c1cccc(F)c1 (configuration not stated) | -2.83% | 13.5% | -5.06% | 19.1% | 4.99% | 16.6% | 2.49% | 20.5% | 6.45% | 16.1% | -5.42%
CN(Cc1ccc(Cl)s1)C(=O)c1cccc(OCC(N)=O)c1 | 1.02% | 5.41% | 0.84% | -1.09% | -3.09% | 0.952% | 11.2% | 15.1% | 4.76% | 14.6% | -3.46%
Cc1ccc(CN(Cc2cccnc2)C2CC(C)(C)NC(C)(C)C2)s1 | -5.72% | 1.35% | 9.33% | -0.663% | -3.36% | -5.8% | 10.1% | 13.4% | 2.15% | -1.3% | -9.11%
CCc1ccccc1-n1nnc(C(=O)O)c1-c1ccccn1 | -2.26% | 13.2% | 1.03% | -0.0352% | 1.85% | 1.18% | 23.5% | -17.6% | 4.25% | 13% | -6.21%
CC(=O)N1CC(=O)N(c2cnn(C)c2)CC12CCN(Cc1ccoc1)C2 (configuration not stated) | -1.18% | 5.41% | 1.2% | -0.95% | 1.95% | 1.25% | -1.61% | 5.16% | 2.97% | 11% | -1.77%
Cc1nccn1C1CCCN(C(=O)c2cc(O)nc3ccccc23)C1 (configuration not stated) | -2.57% | 12.7% | -7.86% | 5.85% | -1.98% | -4.18% | -4.34% | -4.23% | 6.4% | 13.9% | -5.76%
Cc1cccc(N2CCN(CCNC(=O)c3ccnn3C)CC2)c1 | 0.195% | 5.41% | -1.81% | -4.27% | -4.88% | 3.75% | 14.6% | 6.3% | 9.9% | 11% | 5.87%
COc1ccc(C(C)=O)c(OCC(=O)NC(C)c2ccc(F)cc2)c1 (configuration not stated) | -0.739% | 10.8% | -5.53% | 8.21% | 5.77% | 23.6% | 9.19% | -11.8% | 0% | 11.1% | -6.76%
CC(C)(O)C1CCN(C(=O)Nc2nc(-c3ccccc3)ns2)CC1 | -2.39% | 2.7% | -2.64% | 7.48% | 2.25% | 18.6% | 18.8% | 55.5% | 1.07% | 3.7% | -3.52%
Cc1ccc(CNC(=O)N2CCCCC2CCNS(C)(=O)=O)cc1 (configuration not stated) | -1.58% | 2.7% | 2.59% | -1.08% | -1.74% | -15.2% | 12.6% | 23.6% | 2.65% | 2.44% | -4.89%
CNC(=O)[C@@]12CCC3(CCN(S(C)(=O)=O)CC3)[C@@H]1CN(S(C)(=O)=O)C2 | -2.26% | 13.5% | -10.4% | 2.21% | -3.81% | 0.248% | 6.78% | 9.73% | 1.07% | 11.1% | 1.21%
COc1ccc(CN2CCOC3(CCCN(c4nnc(C)o4)C3)C2)cc1 (configuration not stated) | -4.63% | -2.74% | -4.05% | 6.97% | 5.75% | 2% | 10.4% | -9.72% | 4.17% | -1.24% | -4.74%
Cc1ccc(C2CSCCN2C(=O)C2=CCCC2)o1 (configuration not stated) | -5.63% | 8.11% | -2.27% | 26.9% | 0.684% | 1.24% | 2.83% | -24% | 1.07% | 6.17% | -2.84%
CCC(C)(C)NC(=O)C1CC(=O)N(CC2CC2)C1 (configuration not stated) | -2.71% | 13.5% | 9.25% | -3.89% | -7.15% | 3.14% | 11.3% | 17.7% | 2.97% | -18.3% | -7.51%
Cc1nc2cc(C(=O)N3CCCC(n4cncn4)C3)ccc2n1C (configuration not stated) | -4.14% | 5.41% | -2.29% | 11.4% | 9.75% | -0.924% | -5.21% | 0.593% | 3.96% | 13.4% | -2.87%
CSc1ccc(S(=O)(=O)N2CCCCC2CCNC(C)=O)cc1 (configuration not stated) | 0.287% | 11% | -3.42% | 4.24% | 1.59% | 1.6% | 14.8% | 9.17% | 7.29% | 16.1% | -5.63%
Cc1ccc(CNCc2nnc3n2CCCC3C(F)(F)F)o1 (configuration not stated) | -2.71% | 5.33% | 2.9% | -7.37% | -6.13% | -3.12% | 8.54% | 11.4% | 0.546% | 3.7% | -5.76%
CCN1C[C@H]2CCN(C(=O)NC3CCCC3)CC[C@H]2S1(=O)=O | 2.4% | 14.7% | 2.73% | -7.67% | -3.54% | -5.81% | 15.5% | 2.2% | 1.06% | 5.13% | -7.62%
CN1CCN(C(=O)[C@H]2C[C@@H]3CCN(c4ncc(F)cn4)C[C@@H]3O2)CC1 | 1.76% | 8% | 10% | 14.4% | -2.51% | -53.2% | 10.3% | 7.21% | 0% | 17.5% | -8.06%
